Common to all, as to experiment: NCI-60 one-dose screen, 48 h (100 = growth as untreated, 0 = no growth, -100 = all killed)
Details in all cases: 10 µM unless noted

Assay [1] relates to HCT-15 colon.
The subject of assay [2] is HT29 colon.
Assay [3] concerns SNB-75 CNS.
Assay [4] relates to U251 CNS.
Assay [5] has as its system SK-MEL-5 melanoma.
The test system of assay [6] is UACC-62 melanoma.
In assay [7] the test system is LOX IMVI melanoma.
Assay [8] has as its system SK-MEL-28 melanoma.
For assay [9], the system named is SNB-19 CNS.
Assay [10] concerns PC-3 prostate.

Compounds without any hit were thinned out: in the full panel of roughly 83,000, 20% have a hit.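 The endpoint reported here, percent growth, reads 100 for growth as untreated, 0 for no net growth and -100 for all cells dead.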 Unmarked numbers belong to inactive results. The source made the active and inactive calls. How the source made its calls: active means growth percent below 10; inactive means the rest.

On to `O=C1OC2C(I)C3CC2C1C3c1ccccc1` (configuration not stated), for which the growth in assay [1] was 105%; in assay [2], 98.7%; in [3], 73.5%; in [4], 104%; in [5], 108%; in assay [6] it was 93.1%. Also, the growth in assay [7] was 93.4%; in assay [8], 105%.

Take `COc1ccc(OCC(=O)Nc2ccc(-c3nc4ccccc4s3)cc2C)cc1`: the growth in [1] is 85.9%; in assay [2] it was 91.7%; in assay [3], 83.4%; in [4], 96.2%; in assay [5], 70.8%; in assay [6] it was 83.2%. The growth in assay [7] is 89%; in [8] it was 107%.

Turning to `COc1cc(C#N)cc(OC)c1OCCN(CCOc1c(OC)cc(C#N)cc1OC)S(=O)(=O)c1ccc(C)cc1`, the growth in assay [1] was 108%; in [2], 111%; in [3] it was 92.7%; in assay [4] it was 103%; in [5] it was 61.8%; in assay [6], 96.8%. Also, the results for the growth in [7] and in [8] were 93.1% and 118%, respectively.

Take `CC1CN(Cc2ccco2)C(=S)N(c2ccccc2)C1=O` (configuration not stated): the growth is 98.2% in assay [1]; 93.4% in assay [2]; 62.2% in assay [3]; 93.4% in assay [4]; 100% in assay [5]; 93.2% in assay [6]. Also, the growth in [7] was 94.1%; in assay [8], 102%.

For the molecule `CCN(CC)c1ccc(/C=C/C2=[N+](C)c3ccccc3C2(C)C)cc1`, the growth in [1] is 41.1%; in assay [2], 10.7%; in assay [3], 26.4%; in assay [4], 13.8%; in [5], -71.3% (active); in assay [6], 16%. In addition, the growth in assay [8] was 42.9%.

As to `COc1ccc(S(=O)(=O)NCCCNc2cc(-c3c(-c4cccc(OC)c4)nc4sccn34)ccn2)cc1`, the growth in assay [1] was 35.7%; in assay [2], 35%; in assay [9], 62.7%; in assay [4], 59.4%; in assay [10], 26.9%; in [5], -10.9% (active). Moreover, the values for the growth in assay [6], in assay [7] and in assay [8] were 20.4%, 46.6% and 65.5%, respectively.

For the molecule `C=C1C(=O)O[C@H]2[C@H]1CC/C(Cn1cc(Cn3ccc4cc(Cl)ccc43)nn1)=C\CC[C@@]1(C)O[C@@H]21`, the growth is -47.1% (active) in assay [1]; -43.3% (active) in [2]; 53.5% in assay [9]; 28.9% in [4]; 6.92% (active) in assay [10]; 46.9% in [5]. The figures for the growth in [6], in [7] and in assay [8] were 5.99% (active), -89.5% (active) and -13.3% (active), respectively.

Consider `CCCCN(CC)CCCCCCCCCCN1CCCc2cc(OC)ccc21`, for which the growth was 38.1% in assay [1]; 19.2% in assay [2]; 93.2% in [3]; 87.4% in assay [4]; 29.9% in assay [10]; 92.1% in assay [5]. Also, the growth in assay [7] is 15%; in assay [8], 119%.

`Nc1cccc(NC(=O)C(=O)Nc2cccc(N)c2)c1`: the growth in assay [1] was 94.5%; in assay [2], 115%; in [3], 94%; in [4], 95.8%; in assay [5], 117%; in [6] it was 90.6%. The growth in [7] is 90%; in [8], 103%.

`CCCN(CCC)CN(CCC)CCC`: the growth was 102% in assay [1]; 96.5% in assay [2]; 96% in [3]; 98.1% in assay [4]; 97.5% in [10]; 107% in assay [5]. The results for the growth in assay [7] and in [8] were 104% and 106%, respectively.

Regarding `Cc1nc2sc(C(=O)Nc3cccc4c3OCCO4)c(N)c2cc1C(C)O` (configuration not stated), the growth in assay [1] was 21.4%; in assay [2] it was 3.68% (active); in assay [9] it was 34.3%; in [4], 28.7%; in assay [10], 32.6%; in assay [5] it was 29.7%. For the same molecule, the growth in assay [6] is 22%; in [7], 33%; in assay [8], 66.6%.

On to `CCN(CC)CCCNc1cccc2c(SCc3ccccc3)ccnc12`, for which the growth was 81.1% in [1]; -33.1% (active) in [2]; 87.1% in assay [3]; 48.6% in assay [4]; 17.7% in assay [10]; 85.4% in [5]. Moreover, the growth in [7] is 24%; in [8], 108%.

`CC[C@H](CO)Nc1nc(NCc2ccccc2)n2ncc(C(C)C)c2n1`: the growth in assay [1] was 2.45% (active); in assay [2] it was 3.07% (active); in [3], -73.4% (active); in assay [4], 5.23% (active); in assay [5] it was -17.6% (active); in assay [6], -41.8% (active). The growth in assay [7] is 4.45% (active); in assay [8] it was -16.9% (active).

Regarding `Cc1ccc(SCN2CCN(c3cccc(Cl)c3)CC2)cc1`, the growth was 93.1% in assay [1]; 110% in [2]; 85.4% in assay [3]; 89.1% in assay [4]; 93.7% in [5]; 89% in assay [6]. For the same molecule, the growth is 81.6% in assay [7] and 120% in assay [8].

As to `CCCCN(CCCC)CCC(C)(O)c1cc2ccccc2c2ccccc12` (configuration not stated), the growth in [1] was 82.2%; in assay [2], 39.7%; in [3] it was 106%; in [4], 86.3%; in [10], 47.5%; in [5], 102%. Moreover, the figures for the growth in assay [7] and in [8] were 45.7% and 121%, respectively.

For the molecule `COc1ccc(C(=O)COc2ccc(/C=C3\Oc4ccc(Cl)cc4C3=O)cc2)cc1`, the growth in assay [1] was 103%; in assay [2] it was 109%; in assay [3], 88.8%; in [4], 96.7%; in [5] it was 78.8%; in assay [6] it was 83.6%. Also, the growth in assay [7] is 92%; in assay [8] it was 79.9%.

`CC1(C)CC(C(=O)OCCCCCCCCCCC[P+](c2ccccc2)(c2ccccc2)c2ccccc2)C(C)(C)N1O` (configuration not stated): the growth in [1] is 88.5%; in assay [2], -33.9% (active); in assay [3] it was -57.9% (active); in assay [4], 110%; in [5] it was -97.6% (active); in [6], -69.3% (active). The growth was 117% in [7] and -95.2% (active) in assay [8].

For `Cc1cc(N/N=C/c2nc(-c3ccc(Cl)cc3)oc2C)c2cc(Cl)ccc2n1`, the growth was -52.6% (active) in assay [1]; -51.2% (active) in assay [2]; 29.3% in assay [9]; -54.5% (active) in assay [4]; 67% in assay [10]; 95.1% in assay [5]. The figures for the growth in assay [6], in assay [7] and in [8] were 29.7%, -66.7% (active) and 10.3%, respectively.

For `Cc1ccc2c(c1)C(=O)/C(=C/c1ccc(OCC(=O)c3ccccc3)cc1)O2`, the growth is 75.3% in assay [1]; 101% in assay [2]; 109% in [3]; 99.1% in assay [4]; 86.9% in assay [5]; 63.8% in [6]. Also, in [8], the growth is 112%.

Turning to `O=C1CCc2c(sc3[nH]c(=S)n(Cc4ccccc4)c(=O)c23)C1`, the growth was 7.5% (active) in [1]; 79.6% in [2]; 11.8% in [9]; 8.09% (active) in assay [4]; 13.9% in [10]; -75.6% (active) in assay [5]. Further, the growth in assay [6] is 8.72% (active); in assay [7], 11.7%; in assay [8] it was 25%.

On to `CC(C)n1cc2c(N)ncnc2n1`, for which the growth in assay [1] is 106%; in assay [2], 101%; in assay [3] it was 81.6%; in [4], 106%; in assay [5], 108%; in [6] it was 92.9%. The growth in assay [7] was 108%; in [8] it was 152%.

Consider `O=C(Nc1cccc2c1C(=O)c1cccc(Nc3cccc4c3C(=O)c3cccc(NC(=O)c5ccccc5)c3C4=O)c1C2=O)c1ccccc1`, for which the growth was 110% in assay [1]; 124% in assay [2]; 92.8% in assay [3]; 109% in assay [4]; 87.2% in assay [10]; 112% in [5]. Besides, the growth was 98.1% in assay [7] and 118% in [8].

With `CNc1cc2nc3cc(NC)c(C)cc3cc2cc1C`, the growth in assay [1] was 11.1%; in assay [2] it was 10%; in assay [3], 16.5%; in assay [4] it was 9.07% (active); in assay [5] it was 35.7%; in assay [6], 45.7%. The results for the growth in [7] and in assay [8] were 6.5% (active) and 46%, respectively.

Take `CCN(CC)c1ccc(CNc2cc(C)nc3ccc(OC)cc23)cc1`: the growth in assay [1] was 79.1%; in [2], 9.05% (active); in assay [3], 65.8%; in assay [4], 25%; in assay [10], 28.5%; in [5], 39%. The growth in assay [7] is 24.7%; in [8], 96.6%.

For `Nc1cc2ccncc2c2ccccc12`, the growth in assay [1] was 75.1%; in [2] it was 65.2%; in assay [3] it was 116%; in assay [4], 81.1%; in [5], 76.9%; in assay [6], 60.7%. The growth is 50.8% in [7] and 103% in assay [8].

As for `CCCCCCCCCCNC(=O)CCl`, the growth in [1] was 72.4%; in assay [2] it was 84.2%; in assay [3] it was 45.5%; in assay [4] it was 69.8%; in assay [5], 72.9%; in assay [6] it was 73.8%. The growth in assay [7] was 50.9%; in assay [8], 105%.

With `COc1cccc(/C=C\C(=O)c2ccccc2)c1`, the growth is 66.3% in [1]; 73.4% in assay [2]; 78.9% in assay [3]; 35.1% in assay [4]; 90.8% in [5]; 70.7% in assay [6]. The growth was 30.3% in [7] and 103% in assay [8].

For the molecule `NS(=O)(=O)N(c1cc(C(F)(F)F)cc(C(F)(F)F)c1)C1CCN(Cc2ccc(F)cc2)CC1`, the growth is 24.4% in assay [1]; 8.44% (active) in assay [2]; 55.3% in assay [3]; 59.8% in [4]; 32.2% in [5]; 57.1% in assay [6]. Moreover, the growth in assay [7] was 68.9%; in assay [8] it was 82.1%.

Regarding `CCCCCCCCCCCCNC(=O)[C@H]1CSC(c2ccc(OC)c(F)c2)N1` (some centres not stated), the growth in assay [1] was -82.3% (active); in assay [2], -83.1% (active); in assay [9], -92.6% (active); in assay [4] it was -93.4% (active); in assay [10], -93.8% (active); in [5] it was -98.1% (active). Also, the results for the growth in assay [6], in assay [7] and in assay [8] were -95% (active), -89.6% (active) and -92.6% (active), respectively.

As to `CN1CCN(Cc2ccc(NC(=O)c3cncc(C#Cc4cnc(N)c5cccnc45)c3)cc2C(F)(F)F)CC1`, the growth in assay [1] is 22.9%; in assay [2], 7.8% (active); in assay [9], 39.8%; in [4] it was 33.9%; in assay [10] it was 29.3%; in assay [5] it was -23.6% (active). Besides, the growth was -47.6% (active) in assay [6], -76.6% (active) in [7] and -2.55% (active) in assay [8].

For `O=C1/C(=C\c2cn(C(=O)c3ccc(Cl)cc3)c3ccccc23)c2ccccc2N1c1c(Cl)cccc1Cl`, the growth in [1] is 66.3%; in [2] it was 103%; in assay [3] it was 82.3%; in assay [4], 88.4%; in assay [5], 107%; in assay [6], 95.4%. Further, the growth in assay [7] is 97.7%; in assay [8], 113%.

`CCN(CC)CC#CCOC(=O)[C@]1(C)CCC[C@@]2(C)[C@H]1CC(C=O)=C1C=C(C(C)C)CC[C@@H]12`: the growth in assay [1] is 40.9%; in [2], 9.02% (active); in assay [9], 77.1%; in assay [4], 57.2%; in [10], 45.4%; in assay [5], 42.8%. Moreover, the growth in [6] is 68.9%; in assay [7] it was 73.2%; in [8], 87.4%.
